Data from PubChem BioAssay (NCATS).
Results filed as inconclusive are left out. Calls of active or inactive are those of the source. Calls follow the shape of the dose curve; as a rule, active = well fitted inhibition curve with a large enough effect; inconclusive = small, poorly fitted or top-dose-only effect; inactive = flat fitted curve, though single readings scatter.

Legend:
[1] = qHTS profiling for inhibitors of Plasmodium falciparum proliferation (AID 504749); also: nearly all actives have a fitted effect of over 60% in size;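 as to activity, negative = inhibition: 0% = DMSO vehicle and full inhibition = artemisinin control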; conditions: P. falciparum in erythrocytes, SYBR Green DNA, 72 h
How it was run: (§1)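 Three-day growth assay of blood-stage parasites in erythrocytes (0.3% parasitemia, 2.5% hematocrit) at 37 C, 5% CO2, quantified by SYBR Green DNA staining after overnight detergent lysis.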

3D7 = assay: as above; conditions: P. falciparum in erythrocytes, SYBR Green DNA, 72 h; series mostly up to 28.7 µM
How it was run: as §1

7G8 = assay: as above; conditions: P. falciparum in erythrocytes, SYBR Green DNA, 72 h; series mostly up to 28.7 µM
How it was run: as §1

AA1029 = assay: as above; conditions: P. falciparum in erythrocytes, SYBR Green DNA, 72 h; series mostly up to 28.7 µM
How it was run: as §1

AS120 = assay: as above; conditions: P. falciparum in erythrocytes, SYBR Green DNA, 72 h; series mostly up to 28.7 µM
How it was run: as §1

ATS189 = assay: as above; conditions: P. falciparum in erythrocytes, SYBR Green DNA, 72 h; series mostly up to 28.7 µM
How it was run: as §1

ATS95 = assay: as above; conditions: P. falciparum in erythrocytes, SYBR Green DNA, 72 h; series mostly up to 28.7 µM
How it was run: as §1

C2A = assay: as above; conditions: P. falciparum in erythrocytes, SYBR Green DNA, 72 h; series mostly up to 28.7 µM
How it was run: as §1

CP192 = assay: as above; conditions: P. falciparum in erythrocytes, SYBR Green DNA, 72 h; series mostly up to 28.7 µM
How it was run: as §1

CP194 = assay: as above; conditions: P. falciparum in erythrocytes, SYBR Green DNA, 72 h; series mostly up to 28.7 µM
How it was run: as §1

CP201 = assay: as above; conditions: P. falciparum in erythrocytes, SYBR Green DNA, 72 h; series mostly up to 28.7 µM
How it was run: as §1

CP203 = assay: as above; conditions: P. falciparum in erythrocytes, SYBR Green DNA, 72 h; series mostly up to 28.7 µM
How it was run: as §1

CP211 = assay: as above; conditions: P. falciparum in erythrocytes, SYBR Green DNA, 72 h; series mostly up to 28.7 µM
How it was run: as §1

CP215 = assay: as above; conditions: P. falciparum in erythrocytes, SYBR Green DNA, 72 h; series mostly up to 28.7 µM
How it was run: as §1

CP217 = assay: as above; conditions: P. falciparum in erythrocytes, SYBR Green DNA, 72 h; series mostly up to 28.7 µM
How it was run: as §1

CP237 = assay: as above; conditions: P. falciparum in erythrocytes, SYBR Green DNA, 72 h; series mostly up to 28.7 µM
How it was run: as §1

CP238 = assay: as above; conditions: P. falciparum in erythrocytes, SYBR Green DNA, 72 h; series mostly up to 28.7 µM
How it was run: as §1

CP247 = assay: as above; conditions: P. falciparum in erythrocytes, SYBR Green DNA, 72 h; series mostly up to 28.7 µM
How it was run: as §1

CP185 = assay: as above; conditions: P. falciparum in erythrocytes, SYBR Green DNA, 72 h; series mostly up to 28.7 µM
How it was run: as §1

CP191 = assay: as above; conditions: P. falciparum in erythrocytes, SYBR Green DNA, 72 h; series mostly up to 28.7 µM
How it was run: as §1

[2] = at 28.7 µM (top of the series), parasite line A
[3] = at 28.7 µM (top of the series), parasite line B
Potency is read from the fitted curve at half-maximal effect.

O=P(O)(O)CP(=O)(O)O
inactive: activity, negative = inhibition [1, 2] 11.8% | activity, negative = inhibition [1, 3] 12.6% | Potency (3D7) | Potency (7G8) | Potency (AA1029) | Potency (AS120) | Potency (ATS189) | Potency (ATS95) | Potency (C2A) | Potency (CP192) | Potency (CP194) | Potency (CP201) | Potency (CP203) | Potency (CP211) | Potency (CP215) | Potency (CP217) | Potency (CP237) | Potency (CP238) | Potency (CP247)

CCOC(=O)c1c[nH]c2cc(OCC(C)C)c(OCC(C)C)cc2c1=O
active: Potency ([1]; parasite line A) 39.8 nM | Potency ([1]; parasite line B) 56.2 nM | Potency (3D7) 126 nM | Potency (7G8) 70.8 nM | Potency (AA1029) 79.4 nM | Potency (AS120) 44.7 nM | Potency (ATS189) 63.1 nM | Potency (ATS95) 89.1 nM | Potency (C2A) 199 nM | Potency (CP185) 100 nM | Potency (CP191) 50.1 nM | Potency (CP211) 53.6 nM | Potency (CP217) 70.8 nM | Potency (CP237) 79.4 nM | Potency (CP238) 126 nM | Potency (CP247) 79.4 nM

CC(=O)[O][Al][O]C(C)=O
inactive: activity, negative = inhibition [1, 2] 4.56% | activity, negative = inhibition [1, 3] 3.22% | Potency (3D7) | Potency (7G8) | Potency (AA1029) | Potency (AS120) | Potency (ATS189) | Potency (ATS95) | Potency (C2A) | Potency (CP185) | Potency (CP191) | Potency (CP194) | Potency (CP201) | Potency (CP215) | Potency (CP217) | Potency (CP237) | Potency (CP238) | Potency (CP247)

CCSc1ccc2c(c1)N(CCCN1CCN(C)CC1)c1ccccc1S2
inactive: activity, negative = inhibition ([1]; at 12.8 µM (top of the series), parasite line A) 14.2% | activity, negative = inhibition ([1]; at 12.8 µM (top of the series), parasite line B) 7.58% | Potency (3D7) | Potency (AA1029) | Potency (AS120) | Potency (ATS189) | Potency (ATS95) | Potency (C2A) | Potency (CP185) | Potency (CP191) | Potency (CP192) | Potency (CP194) | Potency (CP201) | Potency (CP203) | Potency (CP211) | Potency (CP215) | Potency (CP217) | Potency (CP237) | Potency (CP238) | Potency (CP247)

CN(C)c1ccc(C(=C2C=CC(=[N+](C)C)C=C2)c2c(O)c(S(=O)(=O)[O-])cc3cc(S(=O)(=O)O)ccc23)cc1
inactive: activity, negative = inhibition [1, 2] -15.9% | activity, negative = inhibition [1, 3] -17.8% | Potency (3D7) | Potency (AA1029) | Potency (AS120) | Potency (ATS189) | Potency (ATS95) | Potency (C2A) | Potency (CP185) | Potency (CP191) | Potency (CP192) | Potency (CP194) | Potency (CP201) | Potency (CP203) | Potency (CP211) | Potency (CP215) | Potency (CP217) | Potency (CP237) | Potency (CP238) | Potency (CP247)

CSCCC(N)C(=O)O (centres undefined)
inactive: activity, negative = inhibition [1, 2] 6.14% | activity, negative = inhibition [1, 3] 15.2% | Potency (3D7) | Potency (7G8) | Potency (AA1029) | Potency (AS120) | Potency (ATS189) | Potency (ATS95) | Potency (C2A) | Potency (CP185) | Potency (CP191) | Potency (CP192) | Potency (CP217) | Potency (CP237) | Potency (CP238) | Potency (CP247)
